Holding throughout (test): PBM; 200 nM protein, PBS
Common to all, as to settings: dsDNA, one strand shown

For assay [1], the target named is T1, VENTX (Homo sapiens, UniProt O95231 78-163, R121Q).
T1 sequence: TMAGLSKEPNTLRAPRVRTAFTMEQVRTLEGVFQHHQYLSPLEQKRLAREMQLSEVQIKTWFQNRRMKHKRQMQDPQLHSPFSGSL

In assay [2] the target is T2, VENTX (Homo sapiens, UniProt O95231 78-163).
T2 sequence: T1 sequence with Q44R

In assay [3] the target is T3, VENTX (Homo sapiens, UniProt O95231 78-163, Y115F).
T3 sequence: T1 sequence with Y38F, Q44R

Assay [4] concerns the target CRX (Homo sapiens, UniProt O43186 26-111, R41L).
In assay [5] the target is VAX1 (Homo sapiens, UniProt Q5SQQ9 86-172).
In assay [6] the target is VAX1 (Homo sapiens, UniProt Q5SQQ9 86-172, T142I).
Assay [7] deals with VAX1 (Homo sapiens, UniProt Q5SQQ9 86-172, K157R).
The target in assay [8] is HOXB9 (Homo sapiens, UniProt P17482 171-250, T197M).
In assay [9] the target is HOXC9 (Homo sapiens, UniProt P31274 178-260, K195R).
Assay [10] has as its target HOXA7 (Homo sapiens, UniProt P31268 116-202).
In assay [11] the target is HOXC10 (Homo sapiens, UniProt Q9NYD6 254-340).
Assay [12] addresses HOXB6 (Homo sapiens, UniProt P17509 132-218, K202E).
Assay [13] deals with HOXB9 (Homo sapiens, UniProt P17482 171-250).
The target of assay [14] is HOXC9 (Homo sapiens, UniProt P31274 178-260).
Assay [15] concerns the target MSX2 (Homo sapiens, UniProt P35548 130-214, R199I).
In assay [16] the target is HOXD13 (Homo sapiens, UniProt P35453 263-343, T313R).
Assay [17] has as its target HOXC9 (Homo sapiens, UniProt P31274 178-260, R193K).
Assay [18] addresses HOXC10 (Homo sapiens, UniProt Q9NYD6 254-340, K271E).
Assay [19] addresses MSX2 (Homo sapiens, UniProt P35548 130-214).
Assay [20] has as its target HOXB9 (Homo sapiens, UniProt P17482 171-250, R186Q).
In assay [21] the target is HOXC9 (Homo sapiens, UniProt P31274 178-260, R222W).
Assay [22] has as its target MSX2 (Homo sapiens, UniProt P35548 130-214, F161Y).
The target in assay [23] is HOXA7 (Homo sapiens, UniProt P31268 116-202, W177C).
In assay [24] the target is HOXB6 (Homo sapiens, UniProt P17509 132-218).
Assay [25] deals with HOXD13 (Homo sapiens, UniProt P35453 263-343).
In assay [26] the target is HOXD13 (Homo sapiens, UniProt P35453 263-343, T313A).

The text below walks through data of publication PMC11006913.

Positions count from the first letter of the chain named.

Sequence of HOXA7 (Homo sapiens, UniProt P31268 116-202) (P31268 116-202): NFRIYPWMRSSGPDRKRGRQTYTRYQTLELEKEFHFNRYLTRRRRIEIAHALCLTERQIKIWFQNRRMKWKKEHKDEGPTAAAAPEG
Sequence of VAX1 (Homo sapiens, UniProt Q5SQQ9 86-172, T142I) (Q5SQQ9 86-172 T142I): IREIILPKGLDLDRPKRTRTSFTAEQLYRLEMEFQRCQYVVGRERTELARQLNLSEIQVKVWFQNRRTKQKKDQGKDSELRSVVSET
Sequence of HOXC9 (Homo sapiens, UniProt P31274 178-260) (P31274 178-260): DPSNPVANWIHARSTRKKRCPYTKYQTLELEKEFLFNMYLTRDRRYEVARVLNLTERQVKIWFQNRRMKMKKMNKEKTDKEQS
Sequence of HOXA7 (Homo sapiens, UniProt P31268 116-202, W177C) (P31268 116-202 W177C): as the sequence (P31268 116-202) above, with W62C counted along it
Sequence of VAX1 (Homo sapiens, UniProt Q5SQQ9 86-172, K157R) (Q5SQQ9 86-172 K157R): as the sequence (Q5SQQ9 86-172 T142I) above, with I57T, K72R counted along it
Sequence of HOXC9 (Homo sapiens, UniProt P31274 178-260, R222W) (P31274 178-260 R222W): as the sequence (P31274 178-260) above, with R45W counted along it
Sequence of VAX1 (Homo sapiens, UniProt Q5SQQ9 86-172) (Q5SQQ9 86-172): as the sequence (Q5SQQ9 86-172 T142I) above, with I57T counted along it
Sequence of HOXC9 (Homo sapiens, UniProt P31274 178-260, R193K) (P31274 178-260 R193K): as the sequence (P31274 178-260) above, with R16K counted along it
Sequence of HOXC9 (Homo sapiens, UniProt P31274 178-260, K195R) (P31274 178-260 K195R): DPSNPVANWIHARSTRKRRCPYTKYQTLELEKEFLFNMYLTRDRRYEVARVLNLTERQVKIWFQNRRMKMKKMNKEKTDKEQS
Sequence of HOXB9 (Homo sapiens, UniProt P17482 171-250, R186Q) (P17482 171-250 R186Q): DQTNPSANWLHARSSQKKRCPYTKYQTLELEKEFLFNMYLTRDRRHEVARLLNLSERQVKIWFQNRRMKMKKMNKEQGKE
Sequence of HOXB6 (Homo sapiens, UniProt P17509 132-218) (P17509 132-218): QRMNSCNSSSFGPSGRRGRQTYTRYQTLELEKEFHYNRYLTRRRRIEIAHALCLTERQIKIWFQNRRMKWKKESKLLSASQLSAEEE
Sequence of HOXB9 (Homo sapiens, UniProt P17482 171-250) (P17482 171-250): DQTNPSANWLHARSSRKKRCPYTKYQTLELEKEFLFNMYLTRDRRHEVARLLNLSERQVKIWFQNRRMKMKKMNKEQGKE
Sequence of HOXC10 (Homo sapiens, UniProt Q9NYD6 254-340, K271E) (Q9NYD6 254-340 K271E): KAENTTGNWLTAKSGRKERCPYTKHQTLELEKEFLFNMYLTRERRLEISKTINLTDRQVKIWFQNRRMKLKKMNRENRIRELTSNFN
Sequence of HOXC10 (Homo sapiens, UniProt Q9NYD6 254-340) (Q9NYD6 254-340): as the sequence (Q9NYD6 254-340 K271E) above, with E18K counted along it
Sequence of HOXB9 (Homo sapiens, UniProt P17482 171-250, T197M) (P17482 171-250 T197M): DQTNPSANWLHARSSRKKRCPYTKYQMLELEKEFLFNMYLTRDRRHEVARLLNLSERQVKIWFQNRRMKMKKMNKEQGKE
Sequence of HOXD13 (Homo sapiens, UniProt P35453 263-343, T313R) (P35453 263-343 T313R): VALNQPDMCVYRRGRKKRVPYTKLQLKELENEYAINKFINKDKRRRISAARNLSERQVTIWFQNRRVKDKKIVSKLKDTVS
Sequence of HOXB6 (Homo sapiens, UniProt P17509 132-218, K202E) (P17509 132-218 K202E): as the sequence (P17509 132-218) above, with K71E counted along it
Sequence of MSX2 (Homo sapiens, UniProt P35548 130-214, F161Y) (P35548 130-214 F161Y): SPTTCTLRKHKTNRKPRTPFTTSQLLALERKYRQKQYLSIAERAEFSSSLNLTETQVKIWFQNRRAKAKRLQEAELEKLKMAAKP
Sequence of HOXD13 (Homo sapiens, UniProt P35453 263-343, T313A) (P35453 263-343 T313A): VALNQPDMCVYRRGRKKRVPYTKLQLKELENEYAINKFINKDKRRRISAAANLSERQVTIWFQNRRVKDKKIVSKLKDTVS
Sequence of MSX2 (Homo sapiens, UniProt P35548 130-214, R199I) (P35548 130-214 R199I): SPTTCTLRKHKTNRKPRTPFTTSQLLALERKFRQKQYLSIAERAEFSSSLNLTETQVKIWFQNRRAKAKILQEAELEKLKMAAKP
Sequence of HOXD13 (Homo sapiens, UniProt P35453 263-343) (P35453 263-343): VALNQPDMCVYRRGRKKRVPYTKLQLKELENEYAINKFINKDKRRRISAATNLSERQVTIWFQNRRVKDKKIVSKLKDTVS
Sequence of MSX2 (Homo sapiens, UniProt P35548 130-214) (P35548 130-214): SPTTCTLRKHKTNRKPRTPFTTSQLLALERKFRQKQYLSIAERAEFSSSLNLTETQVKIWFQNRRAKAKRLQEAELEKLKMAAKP
Sequence of CRX (O43186 26-111 R41L): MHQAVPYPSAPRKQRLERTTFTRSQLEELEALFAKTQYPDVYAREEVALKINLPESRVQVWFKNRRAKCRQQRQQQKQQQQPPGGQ

Turning to CCTAATCG, the binding signal is 11.4 upbm affinity estimate (log intensity, higher = more binding, comparable within an allelic series) in assay [1]; 12.5 upbm affinity estimate (log intensity, higher = more binding, comparable within an allelic series) in assay [2]; 11.3 upbm affinity estimate (log intensity, higher = more binding, comparable within an allelic series) in assay [3]; 10.8 upbm affinity estimate (log intensity, higher = more binding, comparable within an allelic series) in assay [4].

Consider GCGCGAAC, for which the binding signal is 8.01 upbm affinity estimate (log intensity, higher = more binding, comparable within an allelic series) in assay [1]; 8 upbm affinity estimate (log intensity, higher = more binding, comparable within an allelic series) in [2]; 8.06 upbm affinity estimate (log intensity, higher = more binding, comparable within an allelic series) in assay [3]; 7.03 upbm affinity estimate (log intensity, higher = more binding, comparable within an allelic series) in assay [5]; 7.1 upbm affinity estimate (log intensity, higher = more binding, comparable within an allelic series) in assay [6]; 7.1 upbm affinity estimate (log intensity, higher = more binding, comparable within an allelic series) in assay [7].

In the case of CCCATTAG, the binding signal in assay [1] was 12.1 upbm affinity estimate (log intensity, higher = more binding, comparable within an allelic series); in [2], 13 upbm affinity estimate (log intensity, higher = more binding, comparable within an allelic series); in assay [3], 11.9 upbm affinity estimate (log intensity, higher = more binding, comparable within an allelic series); in assay [5] it was 12.6 upbm affinity estimate (log intensity, higher = more binding, comparable within an allelic series); in [6], 12 upbm affinity estimate (log intensity, higher = more binding, comparable within an allelic series); in [7], 12.3 upbm affinity estimate (log intensity, higher = more binding, comparable within an allelic series).

On to CCCGATTA, for which the binding signal in [1] was 10.4 upbm affinity estimate (log intensity, higher = more binding, comparable within an allelic series); in assay [3] it was 10.6 upbm affinity estimate (log intensity, higher = more binding, comparable within an allelic series).

For the sequence ATTTAATG, the binding signal was 10.2 upbm affinity estimate (log intensity, higher = more binding, comparable within an allelic series) in assay [8]; 13.1 upbm affinity estimate (log intensity, higher = more binding, comparable within an allelic series) in assay [9]; 11.3 upbm affinity estimate (log intensity, higher = more binding, comparable within an allelic series) in assay [10]; 12.4 upbm affinity estimate (log intensity, higher = more binding, comparable within an allelic series) in assay [11]; 10.1 upbm affinity estimate (log intensity, higher = more binding, comparable within an allelic series) in assay [12]; 12.3 upbm affinity estimate (log intensity, higher = more binding, comparable within an allelic series) in assay [13]. Moreover, the binding signal was 13 upbm affinity estimate (log intensity, higher = more binding, comparable within an allelic series) in assay [14]; 11.4 upbm affinity estimate (log intensity, higher = more binding, comparable within an allelic series) in [15]; 10.7 upbm affinity estimate (log intensity, higher = more binding, comparable within an allelic series) in assay [16]; 13 upbm affinity estimate (log intensity, higher = more binding, comparable within an allelic series) in assay [17]; 12.2 upbm affinity estimate (log intensity, higher = more binding, comparable within an allelic series) in assay [18]; 12.2 upbm affinity estimate (log intensity, higher = more binding, comparable within an allelic series) in [19]. Besides, the binding signal was 12.1 upbm affinity estimate (log intensity, higher = more binding, comparable within an allelic series) in assay [20]; 11.2 upbm affinity estimate (log intensity, higher = more binding, comparable within an allelic series) in [21]; 12 upbm affinity estimate (log intensity, higher = more binding, comparable within an allelic series) in [22]; 8.91 upbm affinity estimate (log intensity, higher = more binding, comparable within an allelic series) in [23]; 11.9 upbm affinity estimate (log intensity, higher = more binding, comparable within an allelic series) in [24].

With CTAACGAG, the binding signal in assay [1] was 10.2 upbm affinity estimate (log intensity, higher = more binding, comparable within an allelic series); in assay [14], 10.9 upbm affinity estimate (log intensity, higher = more binding, comparable within an allelic series); in assay [17], 10.8 upbm affinity estimate (log intensity, higher = more binding, comparable within an allelic series); in assay [21] it was 10.1 upbm affinity estimate (log intensity, higher = more binding, comparable within an allelic series).

For the sequence CGATTACG, the binding signal in assay [1] is 10.5 upbm affinity estimate (log intensity, higher = more binding, comparable within an allelic series); in assay [10], 9.64 upbm affinity estimate (log intensity, higher = more binding, comparable within an allelic series); in assay [23], 8.74 upbm affinity estimate (log intensity, higher = more binding, comparable within an allelic series).

Take AACCGATT: the binding signal in assay [1] was 10.1 upbm affinity estimate (log intensity, higher = more binding, comparable within an allelic series); in assay [3], 10.3 upbm affinity estimate (log intensity, higher = more binding, comparable within an allelic series).

On to ATAATCGG, for which the binding signal was 10.6 upbm affinity estimate (log intensity, higher = more binding, comparable within an allelic series) in assay [1] and 10.7 upbm affinity estimate (log intensity, higher = more binding, comparable within an allelic series) in assay [3].

Take CCCACGCA: the binding signal in [1] was 8.08 upbm affinity estimate (log intensity, higher = more binding, comparable within an allelic series); in assay [2], 7.93 upbm affinity estimate (log intensity, higher = more binding, comparable within an allelic series); in [3], 7.96 upbm affinity estimate (log intensity, higher = more binding, comparable within an allelic series); in [5], 7.08 upbm affinity estimate (log intensity, higher = more binding, comparable within an allelic series); in assay [6], 7.21 upbm affinity estimate (log intensity, higher = more binding, comparable within an allelic series); in assay [7] it was 7.04 upbm affinity estimate (log intensity, higher = more binding, comparable within an allelic series).

With GTAATAAA, the binding signal is 10.1 upbm affinity estimate (log intensity, higher = more binding, comparable within an allelic series) in assay [8]; 13.2 upbm affinity estimate (log intensity, higher = more binding, comparable within an allelic series) in assay [9]; 11.4 upbm affinity estimate (log intensity, higher = more binding, comparable within an allelic series) in assay [10]; 13 upbm affinity estimate (log intensity, higher = more binding, comparable within an allelic series) in assay [11]; 9.9 upbm affinity estimate (log intensity, higher = more binding, comparable within an allelic series) in assay [12]; 12.6 upbm affinity estimate (log intensity, higher = more binding, comparable within an allelic series) in assay [13]. Besides, the binding signal is 13.3 upbm affinity estimate (log intensity, higher = more binding, comparable within an allelic series) in [14]; 11 upbm affinity estimate (log intensity, higher = more binding, comparable within an allelic series) in assay [16]; 13.2 upbm affinity estimate (log intensity, higher = more binding, comparable within an allelic series) in [17]; 12.1 upbm affinity estimate (log intensity, higher = more binding, comparable within an allelic series) in [25]; 12.6 upbm affinity estimate (log intensity, higher = more binding, comparable within an allelic series) in assay [18]; 11.9 upbm affinity estimate (log intensity, higher = more binding, comparable within an allelic series) in [26]. Further, the binding signal in assay [20] is 12.3 upbm affinity estimate (log intensity, higher = more binding, comparable within an allelic series); in assay [21], 11.4 upbm affinity estimate (log intensity, higher = more binding, comparable within an allelic series); in [23], 8.79 upbm affinity estimate (log intensity, higher = more binding, comparable within an allelic series); in assay [24], 11.8 upbm affinity estimate (log intensity, higher = more binding, comparable within an allelic series).
